Measured values taken from PubChem BioAssay (NCATS).
Where “and” joins values, the source holds several entries; their conditions need not be identical. Identical values can stand only once. A number with no mark means an inactive call. Unless noted, calls follow the shape of the dose curve; as a rule, active = well fitted inhibition curve with a large enough effect; inconclusive = small, poorly fitted or top-dose-only effect; inactive = flat fitted curve, though single readings scatter. Inconclusive results are not listed.

Columns and labels:
[1] = Drug repurposing screens with cells derived from glioblastoma tumor samples (AID 1345199); conditions: GBM patient neurospheres viability, ATP luminescence, 48 h; also: % is scaled to controls: 0 for no effect and ±100 for the full control effect; nearly all actives have a fitted effect of over 40% in size
Procedure, shortened: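 Primary testing used CD133+ neurospheres from four GBM patients, seven concentrations, 48 h exposure and ATP-based viability; confirmation added three slower-growing patient lines.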

[2] = target: Nuclear receptor subfamily 1 group I member 2 (Rattus norvegicus) (UniProt Q9R1A7); experiment: qHTS assay for small molecule activators of the rat pregnane X receptor (rPXR) signaling pathway (AID 651751; call rule not given here; also: 0% is about no effect); conditions: rPXR reporter cells, luciferase (One-Glo), 24 h
[3] = at 46.1 µM (top of the series), tumour line C
[4] = at 45.9 µM (top of the series), tumour line B
[5] = at 45.9 µM (top of the series), tumour line D
[6] = at 46 µM (top of the series), tumour line A

Nuclear receptor subfamily 1 group I member 2 (Rattus norvegicus), sequence (Q9R1A7 whole entry, looked up): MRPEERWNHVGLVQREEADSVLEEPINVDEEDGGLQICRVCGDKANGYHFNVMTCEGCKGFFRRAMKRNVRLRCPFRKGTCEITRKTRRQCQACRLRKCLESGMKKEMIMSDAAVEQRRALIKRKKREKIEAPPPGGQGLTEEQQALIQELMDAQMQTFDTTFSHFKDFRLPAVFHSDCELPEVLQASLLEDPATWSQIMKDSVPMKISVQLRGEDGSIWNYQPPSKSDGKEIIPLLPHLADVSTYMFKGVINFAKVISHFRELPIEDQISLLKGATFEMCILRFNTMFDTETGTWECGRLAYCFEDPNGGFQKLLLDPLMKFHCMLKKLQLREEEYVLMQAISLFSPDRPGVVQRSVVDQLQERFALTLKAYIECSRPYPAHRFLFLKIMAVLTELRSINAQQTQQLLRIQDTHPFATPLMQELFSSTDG

| Structure (SMILES) | activity, negative = cell killing [1, 3] | activity, negative = cell killing [1, 4] | activity, negative = cell killing [1, 5] | activity, negative = cell killing [1, 6] | max response [2] |
| --- | --- | --- | --- | --- | --- |
| O=C(O)c1c(Cl)c(Cl)c(Cl)c(Cl)c1-c1c2cc(I)c(=O)c(I)c-2oc2c(I)c(O)c(I)cc12 | -28.5% | – | – | – | – |
| Cc1cnc(C(=O)O)c[n+]1[O-] | -29.9% and -17.2% and -16.5% | -12.7% and -17.2% and -5.56% | -2.04% and 1.27% and -4.74% | -14.3% and -47.1% | – |
| N#C[C@H]1C[C@H]2C[C@@H]2N1C(=O)[C@@H](N)C12CC3CC(CC(O)(C3)C1)C2 | 4.9% | -2.78% | -16.4% | -21.1% | – |
| O=c1cc(-c2ccc(O)cc2)oc2cc(O)cc(O)c12 | – | – | – | – | -6.83% and -1.04% |
